Screening data as filed in PubChem.
POLI inh: DNA polymerase iota (human) inhibition; Q9UNA4; Pol iota fluorescent replication assay, 10 min; Potency, µM (titrated, usually from 115 µM), for the others: top-dose activity, negative = inhibition, hits mostly inhibitors; actives 1% (n = 390,000); also: potency is read from the fitted curve at half-maximal effect
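Fluorescent replication assay read twice, at 0 min and 10 min after adding 50 nM (final) substrate. Enzyme (10 nM) and compounds were first incubated 15 min at room temperature; enzyme-free buffer wells were negative controls.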
Pol eta inh-1: inhibitors of human DNA polymerase eta. actives 1.2% (n = 390,000). recombinant Pol eta, fluorescent DNA replication assay. Q9Y253. Potency, µM (titrated, usually from 114 µM), inactives show top-dose activity change, negative = inhibition, hits mostly inhibitors; also: potency is read from the fitted curve at half-maximal effect; % is scaled to controls: 0 for no effect and ±100 for the full control effect
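Pol eta (10 nM) was preincubated with compounds for 15 min at room temperature, after which fluorescent replication substrate (50 nM final) was added to start the reaction. Fluorescence was read kinetically at 0 and 10 min.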
Pol beta inh: DNA polymerase beta (human) inhibition. Pol beta primer extension/strand displacement, fluorescence kinetic. AID 485314. P06746. Potency, µM (titrated, usually from 114 µM), for the others: at the highest dose activity change, negative = inhibition, hits mostly inhibitors. actives 1.3% (n = 340,000); also: potency is read from the fitted curve at half-maximal effect; % is scaled to controls: 0 for no effect and ±100 for the full control effect
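Pol beta (10 nM) and compounds were preincubated 15 min at room temperature, then 50 nM substrate (final) started primer extension/strand displacement. Reads were taken at 0 and 10 min; concentration-response data were fitted to a four-parameter Hill equation.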
WRN inhibitor: blocks human WRN helicase | WRN helicase unwinding, fluorescent forked duplex, kinetic | Potency, µM (doses to about 114 µM), for inactives: at the highest dose activity change, negative = inhibition, most hits filed as inhibitors | actives 0.46% (n = 360,000) | AID 651768; also: potency is read from the fitted curve at half-maximal effect; % is scaled to controls: 0 for no effect and ±100 for the full control effect; nearly all actives have a fitted effect of over 55% in size
Target sequence (Q14191 whole entry, looked up): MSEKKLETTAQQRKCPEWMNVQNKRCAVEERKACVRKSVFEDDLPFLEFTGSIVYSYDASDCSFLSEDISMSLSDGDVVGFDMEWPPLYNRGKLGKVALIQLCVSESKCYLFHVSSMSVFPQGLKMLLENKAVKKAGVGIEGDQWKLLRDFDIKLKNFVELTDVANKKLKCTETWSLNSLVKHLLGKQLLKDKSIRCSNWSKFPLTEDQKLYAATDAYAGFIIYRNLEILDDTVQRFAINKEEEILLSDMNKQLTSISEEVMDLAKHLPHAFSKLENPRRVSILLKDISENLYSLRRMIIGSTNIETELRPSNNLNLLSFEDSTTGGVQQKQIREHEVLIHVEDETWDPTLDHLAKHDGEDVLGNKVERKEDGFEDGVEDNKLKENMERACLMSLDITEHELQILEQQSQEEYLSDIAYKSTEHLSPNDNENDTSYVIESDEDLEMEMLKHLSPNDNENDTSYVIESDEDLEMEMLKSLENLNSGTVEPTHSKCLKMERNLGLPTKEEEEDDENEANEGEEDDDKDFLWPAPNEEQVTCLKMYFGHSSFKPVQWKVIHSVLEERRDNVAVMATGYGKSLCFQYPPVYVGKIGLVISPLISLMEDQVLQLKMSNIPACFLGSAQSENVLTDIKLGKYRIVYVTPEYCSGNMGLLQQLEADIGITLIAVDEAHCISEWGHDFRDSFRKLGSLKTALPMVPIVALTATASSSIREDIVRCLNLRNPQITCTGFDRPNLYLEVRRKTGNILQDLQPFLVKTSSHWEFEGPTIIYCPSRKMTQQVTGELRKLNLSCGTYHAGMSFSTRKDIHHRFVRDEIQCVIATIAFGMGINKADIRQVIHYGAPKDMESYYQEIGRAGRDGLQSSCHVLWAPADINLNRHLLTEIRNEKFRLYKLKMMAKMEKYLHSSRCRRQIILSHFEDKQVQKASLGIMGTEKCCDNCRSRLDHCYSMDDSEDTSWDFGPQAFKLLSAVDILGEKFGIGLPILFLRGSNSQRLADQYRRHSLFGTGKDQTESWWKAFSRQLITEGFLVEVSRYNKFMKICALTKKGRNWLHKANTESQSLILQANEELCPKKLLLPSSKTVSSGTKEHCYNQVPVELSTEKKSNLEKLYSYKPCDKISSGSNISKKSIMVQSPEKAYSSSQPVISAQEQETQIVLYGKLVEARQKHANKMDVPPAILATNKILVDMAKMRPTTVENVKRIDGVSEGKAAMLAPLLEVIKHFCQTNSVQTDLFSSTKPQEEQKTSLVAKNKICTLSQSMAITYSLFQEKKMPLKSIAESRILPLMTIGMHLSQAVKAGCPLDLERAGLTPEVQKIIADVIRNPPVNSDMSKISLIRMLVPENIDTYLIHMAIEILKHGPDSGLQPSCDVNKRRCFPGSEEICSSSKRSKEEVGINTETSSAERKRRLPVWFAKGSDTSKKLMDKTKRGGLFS
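Primary qHTS, 1536-well format. 20 nM WRN + compound, 15 min RT; start with 100 nM forked fluorophore/quencher duplex, 2 mM ATP (final); kinetic read ex 525/em 598 nm.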
FEN1 inh: inhibitors of human flap endonuclease 1 | P39748 | Recombinant FEN1 flap cleavage, fluorescence, 15 min | Potency, µM (series often up to 114 µM), for the others: at the top dose activity change, negative = inhibition, hits mostly inhibitors | actives 0.35% (n = 390,000) | AID 588795; also: potency is read from the fitted curve at half-maximal effect; % is scaled to controls: 0 for no effect and ±100 for the full control effect; nearly all actives have a fitted effect of over 65% in size
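Concentration–response screening of FEN1 (10 nM): 15 min compound preincubation at room temperature, reaction started with 50 nM substrate and read at 0 and 15 min. Corrected, normalized data were fitted by a four-parameter Hill equation.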
Pol kappa inh-1: DNA polymerase kappa (human) inhibition; Q9UBT6; purified Pol kappa, fluorescent DNA synthesis assay, 10 min; Potency, µM (top dose mostly 107 µM), without a hit: at the highest dose activity, negative = inhibition, hits mostly inhibitors; actives 0.53% (n = 400,000); also: potency is read from the fitted curve at half-maximal effect; % is scaled to controls: 0 for no effect and ±100 for the full control effect
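Activity was followed as the change in fluorescence between reads at 0 and 10 min after starting the reaction with 50 nM substrate. Beforehand, 10 nM polymerase had been preincubated with compound for 15 min at room temperature.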
GALK confirm: confirmation of human galactokinase (GALK) inhibitors; purified GALK, Kinase-Glo ATP depletion luminescence; shares compounds with Pol eta inh-1; actives 70% (n = 150); Potency, µM (series often up to 115 µM), inactives show at the highest dose activity, negative = inhibition, most hits filed as inhibitors; AID 2015
GALK redox cs: counter-screen for GALK inhibitors: redox cycling H2O2 generation | shares compounds with Pol eta inh-1 | Potency, µM (top dose mostly 115 µM), for inactives: top-dose activity change, negative = H2O2 signal, most hits filed as inhibitors | AID 2035 | Phenol red-HRP H2O2 redox cycling, absorbance 600 nm | actives 40% (n = 150)
HEK293 viability: counter-screen for GALK inhibitors: HEK293 cell cytotoxicity. shares compounds with Pol eta inh-1. HEK-293 viability, ATP luminescence (CellTiter-Glo), 24/48 h. Potency, µM (series often up to 46.1 µM), for the others: at the top dose activity change, negative = cytotoxicity, most hits filed as inhibitors. actives 10% (n = 170). AID 2547; also: potency is read from the fitted curve at half-maximal effect; % is scaled to controls: 0 for no effect and ±100 for the full control effect
Pol kappa inh-2: confirmation of human DNA polymerase kappa inhibitors; shares compounds with Pol eta inh-1; purified Pol-kappa, fluorescent strand-displacement substrate; Potency, µM, most hits filed as inhibitors; actives 76% (n = 920); AID 720501; also: potency is read from the fitted curve at half-maximal effect
Pol eta inh-2: Pol eta (human) inhibition, cherry-pick confirmation; shares compounds with Pol eta inh-1; Pol eta primer extension, TAMRA/BHQ fluorescence, 10 min; Potency, µM, actives largely listed as inhibitors; actives 64% (n = 2,600); AID 720502; also: potency is read from the fitted curve at half-maximal effect
An asterisk follows results filed as active; ? = inconclusive; . = no result given; ! = a repeat was not active; [ ] = remark or other dose. Shown are actives, neighbours in structure and some others; about 2.4% of the full set was active somewhere. Calls follow the shape of the dose curve; as a rule, active = well fitted curve in the direction sought with a large enough effect; inconclusive = small, poorly fitted or top-dose-only effect, or another doubt; inactive = no such curve, though single readings can be large; an effect the other way counts as inactive or inconclusive.

SMILES	POLI inh	Pol eta inh-1	Pol beta inh	WRN inhibitor	FEN1 inh	Pol kappa inh-1	Pol eta inh-2	others
Cc1nc(Nc2ccc(C(=O)O)cc2)nc(Nc2ccc(C(=O)O)cc2)c1[N+](=O)[O-]	45µM*	35µM*	-1%	-21%[11.6 µM]	?	?	38*
CCOc1ccc(OCc2ccc(C(=O)O)o2)cc1	-15%	13µM*	14µM*	-15%[11.6 µM]	-10%	-5%	60*
COc1cccc(C2C3=C(N=c4s/c(=C\c5ccc(O)cc5)c(=O)n42)c2ccccc2CC3)c1OC (centres undefined)	4%	-15%	6%	1%	-1%	-8%	.
Cc1ccc(C(=O)c2coc3cc([N+](=O)[O-])c(O)c([N+](=O)[O-])c23)cc1	?	20µM*	20µM*	?	?	?	.	Pol kappa inh-2=?
C/C=C/C=C/C(=O)N1CC2(CC(c3cccc(NC(=O)CCCCC)c3)=NO2)C[C@H]1C(N)=O (some centres undefined)	?	?	14%	-11%	5%	-12%	.
COC(=O)c1c(NC(=O)CCCC(=O)O)sc2c1CCC2	-24%[58.9 µM]	?	1%	?	10%	-31%	30*
Cn1c(SCC(=O)Nc2ccc3nc(SCC(=O)NC4CC4)sc3c2)nnc1-c1ccccc1	?	-7%	-1%	-4%	2%	-6%	.
COc1ccc(Cl)cc1NC(=O)c1ccc(CN2C(=O)CCn3nc(C)cc32)cc1	17%	-14%	1%	.	1%	-6%	.
Nc1cccc(-c2nc3ccccc3[nH]2)c1	-11%	-13%	-9%	-5%	-16%	-10%	.
O=C(O)/C=C/C(=O)Nc1ccc(C2(c3ccc(NC(=O)/C=C/C(=O)O)cc3)c3ccccc3-c3ccccc32)cc1	?	50µM*	50µM*	-16%[11.6 µM]	11%	-12%	?
O=C(N/N=C/c1ccccc1O)NC12CC3CC(CC(C3)C1)C2	-10%	-12%	2%	-4%	-29%	-3%	.
CCN1/C(=C/c2ccc3cc(C)ccc3[n+]2CC)Sc2ccc3sccc3c21	4%	?	.	-22%	?	-13%	.
CC1=NN(c2nc(-c3ccccc3)cs2)C(=O)C1	?	50µM*	-1%	?	8%	-36%	?
CCS(=O)(=O)C1=NN2C(=N)/C(=C\c3ccc(OS(=O)(=O)c4ccccc4)cc3)C(=O)N=C2S1	?	45µM*	?	-26%	-16%	-33%	.	GALK confirm=38µM*;GALK redox cs=3%;HEK293 viability=4%
COCCn1c(SC(C)C(=O)NCC2CCCO2)nc2scc(-c3ccc(F)cc3)c2c1=O (centres undefined)	23%	-9%	.	-2%	-3%	0%	.
CCn1c(=S)[nH]c2scc(-c3cccs3)c2c1=O	-17%	-3%	-1%	-15%	14%	-17%	.
O=C1CC2(CCCC2)CC(=O)N1CCCCNCC1COc2ccccc2O1 (centres undefined)	.	.	.	.	.	3%[19.4 µM]	.
O=C(CSCc1ccc(F)cc1)N1CCc2c([nH]c3ccccc23)C1c1ccc(F)cc1 (centres undefined)	9%	-20%	1%	.	-19%	-13%[60.1 µM]	.
COc1cc(-c2noc(C3CC(=O)N(c4cc(C)ccc4C)C3)n2)cc(OC)c1OC (centres undefined)	-14%	-10%	0%	.	12%	-24%	.
O=C(O)CC(C(=O)O)c1ccc(OCCCCOc2ccc(C(CC(=O)O)C(=O)O)cc2)cc1 (centres undefined)	79µM*	18µM*	?	-14%[11.6 µM]	8%	79µM*	9.5*	Pol kappa inh-2=9.5*
COc1cc(/C=N/NC(=O)c2ccncc2)ccc1OCCN1CCCCC1	?	2%	?	-28%	-3%	?	.
O=C(O)c1cc(-c2ccc(/C=N/Nc3ccc([N+](=O)[O-])cn3)o2)ccc1Cl	?	-16%	?	?	-19%	-44%	85*	Pol kappa inh-2=75*
COc1cc(Cl)c(C)cc1NC(=O)c1ccc2c(SCC(=O)O)c3c(nc2c1)CCCC3	121%	50µM*!	20µM*!	-33%	-5%	-12%	?	Pol kappa inh-2=75*
CC1=C(C(=O)OCc2ccc3nsnc3c2)N2C(=O)[C@@H](NC(=O)OCc3ccc4nsnc4c3)[C@H]2SC1	?	.	.	.	1%	-39%	.
O=[N+]([O-])c1ccc(Nc2nc(Cl)nc(NCCO)n2)cc1	7%	5%	3%	-8%	2%	-4%	.
SMILES	POLI inh	Pol eta inh-1	Pol beta inh	WRN inhibitor	FEN1 inh	Pol kappa inh-1	Pol eta inh-2	others
O=C(O)c1ccccc1C1=Nc2ccc(O)cc2Oc2cc(O)ccc21	40µM*	?	50µM*	?	-18%	-20%	.	Pol kappa inh-2=?
Cc1occc1C(=O)Nc1cccc(/C=C/C(=O)O)c1	?	18µM*	.	?	6%	?	27*
O=C(/C=C/c1ccco1)Nc1ccccc1C(=O)Nc1cccc(C(=O)O)c1	20µM*	18µM*	-50%	?	-32%	?	30*	Pol kappa inh-2=24*
COC(=O)c1c(C)cc(O)cc1O	20%	-14%	.	8%	0%	21%	.
Cc1ccc2ncc3c(-c4ccccc4)nn(CC(=O)NC4CCCCC4)c3c2c1	10%	-6%	15%	.	15%	4%	.
S=c1[nH]nc(-c2n[nH]c3c2CCC3)n1/N=C/C=C/c1ccco1	?	25µM*	40µM*	?	-26%	79µM*	30*
